Among the test systems are HCT-15 colon; HT29 colon; SNB-75 CNS; SNB-19 CNS; U251 CNS; PC-3 prostate; SK-MEL-5 melanoma; UACC-62 melanoma; LOX IMVI melanoma; SK-MEL-28 melanoma; SK-MEL-2 melanoma; EKVX NSCLC; SN12C renal; UO-31 renal; TK-10 renal; ACHN renal; CAKI-1 renal; A498 renal; CCRF-CEM leukemia; MOLT-4 leukemia.
Holding throughout (experiment): NCI-60 one-dose screen, 48 h (100 = growth as untreated, 0 = no growth, -100 = all killed)
Holding throughout (settings): 10 µM unless noted

SMILES strings stand for the structures. About 83,000 compounds went through this panel and 20% of them were active in at least one assay; those are over-represented in the sample as a whole.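 Single-dose data. Exposure time 48 hours. Values below 10 considered active.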 A number with no mark means an inactive call. Activity calls are given as the source filed them.

For the compound `O=C(NN1C(=O)CSC1c1cccc([N+](=O)[O-])c1)c1ccc(NC(=O)c2ccccn2)cc1` (stereo not given), the growth in the assay with HCT-15 colon is 92.3%; in the assay with HT29 colon, 105%; in the assay on SNB-75 CNS it was 98.9%; in the assay with SNB-19 CNS, 97.8%; in the assay on U251 CNS it was 106%; with PC-3 prostate it was 107%. Besides, the growth was 102% in the assay with SK-MEL-5 melanoma; 96% in the assay with UACC-62 melanoma; 94.9% in the assay with LOX IMVI melanoma; 99.3% with SK-MEL-28 melanoma; 102% with SK-MEL-2 melanoma; 97.7% in the assay with EKVX NSCLC. Also, the growth was 96.9% in the assay on SN12C renal; 94.5% in the assay on UO-31 renal; 97% in the assay with TK-10 renal; 103% in the assay on ACHN renal; 98.7% in the assay with CAKI-1 renal; 97.5% in the assay with A498 renal. Also, the growth in the assay on CCRF-CEM leukemia was 110%; in the assay with MOLT-4 leukemia, 69.7%.

In the case of `O=C1OCC2=C1C(c1ccccc1)c1cc3c(cc1N2CCO)OCCO3` (stereo not given), the growth in the assay with HCT-15 colon is 7.18% (active); in the assay on HT29 colon, -35.9% (active); in the assay with SNB-75 CNS it was -11.2% (active); in the assay on SNB-19 CNS, 12.8%; in the assay with U251 CNS it was 7.86% (active); in the assay on PC-3 prostate, 17.3%. Moreover, the growth in the assay on SK-MEL-5 melanoma is 4.37% (active); with UACC-62 melanoma, 14.5%; in the assay on LOX IMVI melanoma, 34.6%; in the assay with SK-MEL-28 melanoma, 32.6%; in the assay on SK-MEL-2 melanoma, 57.3%; with EKVX NSCLC, 48.4%. Besides, the growth with SN12C renal is 35.1%; in the assay with UO-31 renal, 68.4%; in the assay with TK-10 renal, 63.5%; in the assay with ACHN renal, 36.7%; with CAKI-1 renal, 51%; with A498 renal it was -21.2% (active). The growth in the assay with CCRF-CEM leukemia is 10.5%; with MOLT-4 leukemia, 21.4%.

As for `O=C(C1=Cc2cc3ccccc3n2Cc2cnnn21)c1ccc(F)cc1`, the growth is 95.8% in the assay on HCT-15 colon; 112% in the assay with HT29 colon; 86.2% with SNB-75 CNS; 94.1% in the assay on SNB-19 CNS; 98.2% in the assay on U251 CNS; 92.3% in the assay with PC-3 prostate. The growth with SK-MEL-5 melanoma was 96%; with UACC-62 melanoma, 90.9%; in the assay on LOX IMVI melanoma, 98.8%; in the assay on SK-MEL-28 melanoma it was 105%; in the assay with SK-MEL-2 melanoma, 103%; in the assay on EKVX NSCLC it was 96.2%. The growth with SN12C renal is 97.6%; in the assay with UO-31 renal, 88.6%; in the assay on TK-10 renal, 107%; with ACHN renal, 103%; in the assay on CAKI-1 renal it was 90.9%; with A498 renal, 79.9%. Also, the growth in the assay with CCRF-CEM leukemia was 97.8%; with MOLT-4 leukemia, 89%.

Consider `Cc1oc(-c2ccc(Cl)cc2)nc1C1=NN(C(=O)c2ccncc2)C(c2ccccc2)C1` (stereo not given), for which the growth was 91.3% with HCT-15 colon; 96.6% in the assay with HT29 colon; 92.8% with SNB-75 CNS; 80.3% in the assay on SNB-19 CNS; 92.8% in the assay with U251 CNS; 83.7% with PC-3 prostate. Further, the growth in the assay with SK-MEL-5 melanoma was 97.3%; with UACC-62 melanoma, 72.9%; with LOX IMVI melanoma, 92.7%; in the assay with SK-MEL-28 melanoma, 89.7%; with SK-MEL-2 melanoma it was 97.2%; with EKVX NSCLC, 95.8%. Also, the growth was 88.7% with SN12C renal; 59.5% in the assay with UO-31 renal; 114% with TK-10 renal; 92% in the assay on ACHN renal; 76% in the assay with CAKI-1 renal; 78% in the assay with A498 renal. Also, the results for the growth in the assay with CCRF-CEM leukemia and in the assay on MOLT-4 leukemia were 93.4% and 77.1%, respectively.

`Clc1ccc(-c2nc(C(Cl)Cl)nc3cc(-c4ccccc4)nn23)cc1`: the growth is 8.19% (active) in the assay with HCT-15 colon; 5.93% (active) in the assay on HT29 colon; -13.1% (active) in the assay on SNB-75 CNS; 25.2% in the assay on SNB-19 CNS; 7% (active) with U251 CNS; 41.2% in the assay on PC-3 prostate. The growth in the assay with SK-MEL-5 melanoma is 82.2%; in the assay on UACC-62 melanoma, 79.8%; with LOX IMVI melanoma, 78.5%; with SK-MEL-28 melanoma it was 47.9%; in the assay with SK-MEL-2 melanoma, 84.5%; with EKVX NSCLC, -12.8% (active). In addition, the growth in the assay with SN12C renal is 65.1%; in the assay with UO-31 renal, 47.3%; with TK-10 renal, 36.8%; in the assay on ACHN renal, -52.8% (active); in the assay on CAKI-1 renal, -15.8% (active); with A498 renal it was -15.8% (active). The growth is 53.4% with CCRF-CEM leukemia and 31.7% in the assay on MOLT-4 leukemia.

Turning to `C/C(=N\Nc1ccccc1)c1ccc(NC2=CC(=O)c3ccccc3C2=O)cc1`, the growth was 31.9% in the assay on HCT-15 colon; 75.3% in the assay with HT29 colon; 51.1% with SNB-75 CNS; 85.7% with SNB-19 CNS; 45.8% with U251 CNS; 40.1% in the assay with PC-3 prostate. In addition, the growth with SK-MEL-5 melanoma is -10.5% (active); in the assay on UACC-62 melanoma, -7.92% (active); in the assay with LOX IMVI melanoma, 21.4%; with SK-MEL-28 melanoma it was 65.9%; in the assay on SK-MEL-2 melanoma, 55.6%; with EKVX NSCLC, 74%. Besides, the growth is 63.5% with SN12C renal; 38.8% with UO-31 renal; 81.5% in the assay on TK-10 renal; 48.2% with ACHN renal; 43.8% with CAKI-1 renal; 110% in the assay on A498 renal. For the same compound, the growth in the assay on CCRF-CEM leukemia was 62.7%; in the assay with MOLT-4 leukemia, 63%.

For `COc1ccc(-c2cc(C(=O)N3N=C(c4ccc(N)cc4)CC3c3ccc(Cl)cc3)c3ccccc3n2)cc1` (stereo not given), the growth in the assay on HCT-15 colon was 21.4%; in the assay with HT29 colon, -11.7% (active); in the assay with SNB-75 CNS, 5.79% (active); in the assay on SNB-19 CNS, 48.3%; in the assay with U251 CNS it was 15.2%; with PC-3 prostate it was 26.1%. Moreover, the growth in the assay on SK-MEL-5 melanoma was 25.9%; in the assay on UACC-62 melanoma, 38.3%; in the assay with LOX IMVI melanoma, 33%; with SK-MEL-28 melanoma, 63.4%; in the assay on SK-MEL-2 melanoma, 20.1%; with EKVX NSCLC, 41%. For the same compound, the growth is 41% in the assay on SN12C renal; 45.3% with UO-31 renal; 35.6% in the assay with TK-10 renal; 43.6% with ACHN renal; 28.3% in the assay on CAKI-1 renal; -1.93% (active) in the assay on A498 renal. Besides, the growth with CCRF-CEM leukemia was 16.5%; with MOLT-4 leukemia, 20.5%.

The record behind these values is PubChem BioAssay (NCI).
